Drawing on paper PMC12529666, “Dysregulation of AGO2-miRNA dynamics underlies the AGO2-associated Lessel–Kreienkamp syndrome”, this text covers binding signal for 14 molecules.

The labels stand for the following.
B1: ACGTCTTG (ssRNA)
RNA 1: GAGUUCUACAGUCCGACGAUCCCAACACGUCUUGCACCUGGAAUUCUCGGGUGCCAA
RNA 2: UGGAGUGUGACAAUGGUGUUUG
DNA 1: GATCGTCGGACTGTAGAACTC
DNA 2: TTGGCACCCGAGAATTCCA
modifications: constant regions annealed to DNA blockers; guide miR-122 5' phosphate
B2: ATGTCCCG (ssRNA)
RNA 1: GAGUUCUACAGUCCGACGAUCCCAACAUGUCCCGCACCUGGAAUUCUCGGGUGCCAA
RNA 2: UGGAGUGUGACAAUGGUGUUUG
DNA 1: GATCGTCGGACTGTAGAACTC
DNA 2: TTGGCACCCGAGAATTCCA
modifications: constant regions annealed to DNA blockers; guide miR-122 5' phosphate
B3: ACATTTTG (ssRNA)
RNA 1: GAGUUCUACAGUCCGACGAUCCCAACACAUUUUGCACCUGGAAUUCUCGGGUGCCAA
RNA 2: UGGAGUGUGACAAUGGUGUUUG
DNA 1: GATCGTCGGACTGTAGAACTC
DNA 2: TTGGCACCCGAGAATTCCA
modifications: constant regions annealed to DNA blockers; guide miR-122 5' phosphate
B4: ATACTCTG (ssRNA)
RNA 1: GAGUUCUACAGUCCGACGAUCCCAACAUACUCUGCACCUGGAAUUCUCGGGUGCCAA
RNA 2: UGGAGUGUGACAAUGGUGUUUG
DNA 1: GATCGTCGGACTGTAGAACTC
DNA 2: TTGGCACCCGAGAATTCCA
modifications: constant regions annealed to DNA blockers; guide miR-122 5' phosphate
B5: GTACCCCG (ssRNA)
RNA 1: GAGUUCUACAGUCCGACGAUCCCAACGUACCCCGCACCUGGAAUUCUCGGGUGCCAA
RNA 2: UGGAGUGUGACAAUGGUGUUUG
DNA 1: GATCGTCGGACTGTAGAACTC
DNA 2: TTGGCACCCGAGAATTCCA
modifications: constant regions annealed to DNA blockers; guide miR-122 5' phosphate
B6: ACATTTCG (ssRNA)
RNA 1: GAGUUCUACAGUCCGACGAUCCCAACACAUUUCGCACCUGGAAUUCUCGGGUGCCAA
RNA 2: UGGAGUGUGACAAUGGUGUUUG
DNA 1: GATCGTCGGACTGTAGAACTC
DNA 2: TTGGCACCCGAGAATTCCA
modifications: constant regions annealed to DNA blockers; guide miR-122 5' phosphate
B7: ATACCTCG (ssRNA)
RNA 1: GAGUUCUACAGUCCGACGAUCCCAACAUACCUCGCACCUGGAAUUCUCGGGUGCCAA
RNA 2: UGGAGUGUGACAAUGGUGUUUG
DNA 1: GATCGTCGGACTGTAGAACTC
DNA 2: TTGGCACCCGAGAATTCCA
modifications: constant regions annealed to DNA blockers; guide miR-122 5' phosphate
B8: ATATCCTA (ssRNA)
RNA 1: GAGUUCUACAGUCCGACGAUCCCAACAUAUCCUACACCUGGAAUUCUCGGGUGCCAA
RNA 2: UGGAGUGUGACAAUGGUGUUUG
DNA 1: GATCGTCGGACTGTAGAACTC
DNA 2: TTGGCACCCGAGAATTCCA
modifications: constant regions annealed to DNA blockers; guide miR-122 5' phosphate
B9: GCACCTTG (ssRNA)
RNA 1: GAGUUCUACAGUCCGACGAUCCCAACGCACCUUGCACCUGGAAUUCUCGGGUGCCAA
RNA 2: UGGAGUGUGACAAUGGUGUUUG
DNA 1: GATCGTCGGACTGTAGAACTC
DNA 2: TTGGCACCCGAGAATTCCA
modifications: constant regions annealed to DNA blockers; guide miR-122 5' phosphate
B10: ACGTTCCG (ssRNA)
RNA 1: GAGUUCUACAGUCCGACGAUCCCAACACGUUCCGCACCUGGAAUUCUCGGGUGCCAA
RNA 2: UGGAGUGUGACAAUGGUGUUUG
DNA 1: GATCGTCGGACTGTAGAACTC
DNA 2: TTGGCACCCGAGAATTCCA
modifications: constant regions annealed to DNA blockers; guide miR-122 5' phosphate
B11: ATACTTCG (ssRNA)
RNA 1: GAGUUCUACAGUCCGACGAUCCCAACAUACUUCGCACCUGGAAUUCUCGGGUGCCAA
RNA 2: UGGAGUGUGACAAUGGUGUUUG
DNA 1: GATCGTCGGACTGTAGAACTC
DNA 2: TTGGCACCCGAGAATTCCA
modifications: constant regions annealed to DNA blockers; guide miR-122 5' phosphate
B12: GTACTTCG (ssRNA)
RNA 1: GAGUUCUACAGUCCGACGAUCCCAACGUACUUCGCACCUGGAAUUCUCGGGUGCCAA
RNA 2: UGGAGUGUGACAAUGGUGUUUG
DNA 1: GATCGTCGGACTGTAGAACTC
DNA 2: TTGGCACCCGAGAATTCCA
modifications: constant regions annealed to DNA blockers; guide miR-122 5' phosphate
B13: ATATCTCG (ssRNA)
RNA 1: GAGUUCUACAGUCCGACGAUCCCAACAUAUCUCGCACCUGGAAUUCUCGGGUGCCAA
RNA 2: UGGAGUGUGACAAUGGUGUUUG
DNA 1: GATCGTCGGACTGTAGAACTC
DNA 2: TTGGCACCCGAGAATTCCA
modifications: constant regions annealed to DNA blockers; guide miR-122 5' phosphate
B14: GTACTCTG (ssRNA)
RNA 1: GAGUUCUACAGUCCGACGAUCCCAACGUACUCUGCACCUGGAAUUCUCGGGUGCCAA
RNA 2: UGGAGUGUGACAAUGGUGUUUG
DNA 1: GATCGTCGGACTGTAGAACTC
DNA 2: TTGGCACCCGAGAATTCCA
modifications: constant regions annealed to DNA blockers; guide miR-122 5' phosphate

Sequence of AGO2 A367P (Q9UKV8 whole entry A367P/S387D/S824A/S828D/S831D/S834A): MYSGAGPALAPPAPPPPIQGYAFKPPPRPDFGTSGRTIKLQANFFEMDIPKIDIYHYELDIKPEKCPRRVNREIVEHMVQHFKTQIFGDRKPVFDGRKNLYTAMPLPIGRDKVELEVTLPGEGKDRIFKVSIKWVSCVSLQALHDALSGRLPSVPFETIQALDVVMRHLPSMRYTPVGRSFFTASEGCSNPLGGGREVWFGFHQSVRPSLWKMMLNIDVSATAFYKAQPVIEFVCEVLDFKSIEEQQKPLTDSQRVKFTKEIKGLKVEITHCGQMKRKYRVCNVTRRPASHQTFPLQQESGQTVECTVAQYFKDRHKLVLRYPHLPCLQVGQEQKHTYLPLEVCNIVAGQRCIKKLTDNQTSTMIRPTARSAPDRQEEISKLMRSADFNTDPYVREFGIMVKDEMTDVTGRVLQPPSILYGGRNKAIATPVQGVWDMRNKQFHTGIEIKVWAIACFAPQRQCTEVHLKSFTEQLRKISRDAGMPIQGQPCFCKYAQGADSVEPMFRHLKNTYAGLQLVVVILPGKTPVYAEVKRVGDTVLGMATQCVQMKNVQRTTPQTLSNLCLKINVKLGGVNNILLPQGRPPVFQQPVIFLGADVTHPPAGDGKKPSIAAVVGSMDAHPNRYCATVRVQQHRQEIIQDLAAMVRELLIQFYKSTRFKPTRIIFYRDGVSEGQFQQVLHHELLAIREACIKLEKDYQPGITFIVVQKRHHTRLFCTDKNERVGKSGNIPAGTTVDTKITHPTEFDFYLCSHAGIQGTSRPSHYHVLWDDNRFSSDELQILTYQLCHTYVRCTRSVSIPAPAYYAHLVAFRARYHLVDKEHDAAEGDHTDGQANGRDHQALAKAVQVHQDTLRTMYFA
Sequence of AGO2 T357M (Q9UKV8 whole entry T357M/S387D/S824A/S828D/S831D/S834A): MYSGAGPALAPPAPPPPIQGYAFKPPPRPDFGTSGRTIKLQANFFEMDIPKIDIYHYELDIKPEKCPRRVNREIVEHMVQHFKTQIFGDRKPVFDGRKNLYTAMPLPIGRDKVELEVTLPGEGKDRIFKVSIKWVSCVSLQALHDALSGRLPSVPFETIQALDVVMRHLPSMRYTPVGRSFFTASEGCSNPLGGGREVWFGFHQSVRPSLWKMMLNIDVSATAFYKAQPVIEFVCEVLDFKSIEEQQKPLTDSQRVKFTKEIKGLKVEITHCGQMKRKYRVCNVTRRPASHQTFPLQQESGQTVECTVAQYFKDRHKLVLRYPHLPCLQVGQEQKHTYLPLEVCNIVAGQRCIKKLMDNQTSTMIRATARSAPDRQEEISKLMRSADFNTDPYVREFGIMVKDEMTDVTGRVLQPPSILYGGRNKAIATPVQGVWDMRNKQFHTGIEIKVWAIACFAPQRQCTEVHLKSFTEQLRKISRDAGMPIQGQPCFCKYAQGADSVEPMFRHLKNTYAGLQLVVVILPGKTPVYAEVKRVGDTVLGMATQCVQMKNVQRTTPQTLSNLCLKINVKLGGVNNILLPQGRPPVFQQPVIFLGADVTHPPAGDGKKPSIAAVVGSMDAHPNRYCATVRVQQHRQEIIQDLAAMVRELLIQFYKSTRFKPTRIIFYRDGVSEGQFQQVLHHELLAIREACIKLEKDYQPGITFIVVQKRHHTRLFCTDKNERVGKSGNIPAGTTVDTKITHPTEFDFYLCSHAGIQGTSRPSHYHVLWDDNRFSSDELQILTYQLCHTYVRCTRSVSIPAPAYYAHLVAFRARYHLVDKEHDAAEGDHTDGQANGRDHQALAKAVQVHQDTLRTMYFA

One assay deals with AGO2 L192P (Homo sapiens, UniProt Q9UKV8 1-859, L192P;S387D;S824A;S828D;S831D;S834A). The assay is described as follows: RNA Bind-n-Seq (nitrocellulose filter binding and sequencing); miR-122 guide loaded in AGO2; 60 min incubation; 30 mM Tris pH 8.0, 100 mM potassium acetate, 2 mM magnesium acetate, 0.5 mM TCEP, 0.005% NP-40, 0.01 mg/ml yeast tRNA; 3 nM AGO2-miR-122, 100 nM RNA library; 60; high values mean tight binding. The following applies: protein: recombinant; tags: His6 (N-terminal, pFastBac HTA). Put shortly: (§1)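 His-tagged AGO2 was expressed in Sf9 insect cells by baculovirus, loaded with a synthetic guide RNA, and purified by Ni-NTA and a biotinylated capture oligo. Bound RNA was extracted, reverse-transcribed, barcode-amplified and Illumina-sequenced. Fold enrichment is each sequence's read fraction divided by its input-library read fraction.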
Sequence of AGO2 L192P (Q9UKV8 whole entry L192P/S387D/S824A/S828D/S831D/S834A): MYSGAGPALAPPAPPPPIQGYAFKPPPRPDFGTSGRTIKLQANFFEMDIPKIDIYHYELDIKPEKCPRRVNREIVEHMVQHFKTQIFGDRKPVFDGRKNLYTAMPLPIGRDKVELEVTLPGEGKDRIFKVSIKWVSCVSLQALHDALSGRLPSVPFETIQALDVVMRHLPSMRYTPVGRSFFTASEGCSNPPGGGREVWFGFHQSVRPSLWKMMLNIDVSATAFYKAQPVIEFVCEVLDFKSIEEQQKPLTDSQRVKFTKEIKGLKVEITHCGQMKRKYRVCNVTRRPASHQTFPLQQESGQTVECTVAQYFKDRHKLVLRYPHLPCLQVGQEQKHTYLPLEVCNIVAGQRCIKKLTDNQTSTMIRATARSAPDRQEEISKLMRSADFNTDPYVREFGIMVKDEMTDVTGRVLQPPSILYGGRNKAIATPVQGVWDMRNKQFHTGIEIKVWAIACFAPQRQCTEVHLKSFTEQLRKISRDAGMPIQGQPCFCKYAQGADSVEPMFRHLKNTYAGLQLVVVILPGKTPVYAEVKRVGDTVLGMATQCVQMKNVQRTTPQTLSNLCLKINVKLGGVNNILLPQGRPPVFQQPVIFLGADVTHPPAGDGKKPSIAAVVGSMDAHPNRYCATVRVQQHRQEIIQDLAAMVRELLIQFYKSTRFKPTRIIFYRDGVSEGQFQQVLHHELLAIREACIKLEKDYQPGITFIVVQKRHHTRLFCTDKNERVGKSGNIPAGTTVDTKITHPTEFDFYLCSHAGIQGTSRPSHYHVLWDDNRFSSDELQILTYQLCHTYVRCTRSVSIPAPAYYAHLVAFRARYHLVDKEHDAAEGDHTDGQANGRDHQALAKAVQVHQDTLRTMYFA
Take B1: the binding signal was 0.319 fold enrichment over input.

In the case of B2, the binding signal is 0.319 fold enrichment over input.

In the case of B3, the binding signal is 0.41 fold enrichment over input.

Regarding B4, the binding signal was 0.349 fold enrichment over input.

As for B5, the binding signal was 0.358 fold enrichment over input.

For the molecule B6, the binding signal was 0.421 fold enrichment over input.

Turning to B7, the binding signal was 0.339 fold enrichment over input.

B8: the binding signal was 0.467 fold enrichment over input.

Regarding B9, the binding signal was 0.387 fold enrichment over input.

With B10, the binding signal is 0.361 fold enrichment over input.

Take B11: the binding signal is 0.406 fold enrichment over input.

In the case of B12, the binding signal was 0.351 fold enrichment over input.

As to B13, the binding signal is 0.351 fold enrichment over input.

Turning to B14, the binding signal was 0.332 fold enrichment over input.

A further assay deals with AGO2 A367P (Homo sapiens, UniProt Q9UKV8 1-859, A367P;S387D;S824A;S828D;S831D;S834A). The assay is described as above. Particulars: protein: recombinant; tags: His6 (N-terminal, pFastBac HTA). The method, boiled down:
as §1
On to B1, for which the binding signal was 0.134 fold enrichment over input.

Consider B2, for which the binding signal was 0.125 fold enrichment over input.

On to B3, for which the binding signal is 0.143 fold enrichment over input.

On to B4, for which the binding signal was 0.134 fold enrichment over input.

For the molecule B5, the binding signal is 0.123 fold enrichment over input.

As to B6, the binding signal is 0.151 fold enrichment over input.

For B7, the binding signal is 0.127 fold enrichment over input.

As for B8, the binding signal was 0.17 fold enrichment over input.

Take B9: the binding signal was 0.154 fold enrichment over input.

For B10, the binding signal was 0.128 fold enrichment over input.

Consider B11, for which the binding signal is 0.138 fold enrichment over input.

On to B12, for which the binding signal was 0.13 fold enrichment over input.

Take B13: the binding signal was 0.124 fold enrichment over input.

For B14, the binding signal is 0.134 fold enrichment over input.

The target in another assay is AGO2 T357M (Homo sapiens, UniProt Q9UKV8 1-859, T357M;S387D;S824A;S828D;S831D;S834A). The description is as above. The following applies: protein: recombinant; tags: His6 (N-terminal, pFastBac HTA). Put shortly:
as §1
On to B1, for which the binding signal was 0.501 fold enrichment over input.

Regarding B2, the binding signal was 0.416 fold enrichment over input.

For B3, the binding signal was 0.537 fold enrichment over input.

Turning to B4, the binding signal is 0.504 fold enrichment over input.

In the case of B5, the binding signal is 0.475 fold enrichment over input.

With B6, the binding signal is 0.514 fold enrichment over input.

In the case of B7, the binding signal was 0.409 fold enrichment over input.

As for B8, the binding signal was 0.569 fold enrichment over input.

With B9, the binding signal was 0.503 fold enrichment over input.

Consider B10, for which the binding signal is 0.44 fold enrichment over input.

For B11, the binding signal is 0.509 fold enrichment over input.

Turning to B12, the binding signal was 0.538 fold enrichment over input.

Consider B13, for which the binding signal was 0.398 fold enrichment over input.

Take B14: the binding signal was 0.423 fold enrichment over input.
